Test results taken from PubChem BioAssay (NCI).
This is part of a sample that, as a whole, favours compounds with a hit. Of some 79,000 tested, about 15% had one in any assay. Values without a mark were called inactive. Active and inactive are the calls of the source. Cut-off read from the data, not from the text of the source: active = growth inhibition above about 70%; inactive = the rest.

Experiments:
[1] = NCI Yeast Anticancer Drug Screen. Data for the rad50 strain (AID 155);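 note: 0% = growth of vehicle-only cultures of the same strain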; details: S. cerevisiae rad50 strain growth inhibition, hits give high values
How it was run: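 Genetically altered yeast (DNA repair pathway); compound treatment; growth inhibition vs vehicle ctrl.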

[2] = NCI Yeast Anticancer Drug Screen. Data for the mec2-1 strain (AID 157); details: S. cerevisiae mec2-1 strain, hits give high values
How it was run: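 Readout is yeast growth inhibition, normalised to vehicle-treated controls, in the mec2-1 strain exposed to compound.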

[3] = NCI Yeast Anticancer Drug Screen. Data for the sgs1 mgt1 strain (AID 161);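 note: 0% = growth of cultures given vehicle only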; details: S. cerevisiae sgs1 mgt1 strain, hits give high values
How it was run: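 Growth of a repair-deficient yeast mutant was monitored after compound treatment and expressed as inhibition relative to vehicle-treated cultures.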

[4] = NCI Yeast Anticancer Drug Screen. Data for the cln2 rad14 strain (AID 165);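 note: 0% = growth equal to vehicle treated cultures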; details: S. cerevisiae cln2 rad14 strain, hits give high values
How it was run: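 Relative to vehicle controls, growth inhibition of compound-treated cln2 rad14 yeast was recorded.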

[5] = NCI Yeast Anticancer Drug Screen. Data for the bub3 strain (AID 167); details: S. cerevisiae bub3 mutant strain, hits give high values
How it was run: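 Yeast carrying a defined mutation is treated with each compound, and growth is compared with that of vehicle-exposed cells to give inhibition.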

[6] = NCI Yeast Anticancer Drug Screen. Data for the mlh1 rad18 strain (AID 175); details: S. cerevisiae mlh1 rad18 strain growth inhibition, hits give high values
How it was run: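 Test agents were incubated with a yeast strain of defined genotype (DNA damage repair defect). Inhibition of growth was derived by comparison with vehicle-exposed cultures.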

[7] = at 5.0 µM (retest, dose inferred, filed as 0.5)
[8] = at 50.0 µM (retest, dose inferred, filed as 5.0)

| SMILES | growth inhibition [1, 7] | growth inhibition [1, 8] | growth inhibition ([1]; at 50.0 µM) | growth inhibition [2, 7] | growth inhibition [2, 8] | growth inhibition ([2]; at 50.0 µM) | growth inhibition [3, 7] | growth inhibition [3, 8] | growth inhibition ([3]; at 50.0 µM) | growth inhibition [4, 7] | growth inhibition [4, 8] | growth inhibition ([4]; at 50.0 µM) | growth inhibition [5, 7] | growth inhibition [5, 8] | growth inhibition ([5]; at 50.0 µM) | growth inhibition [6, 7] | growth inhibition [6, 8] | growth inhibition ([6]; at 50.0 µM) |
| --- | --- | --- | --- | --- | --- | --- | --- | --- | --- | --- | --- | --- | --- | --- | --- | --- | --- | --- |
| [Ni+2].[O-][Cl+3]([O-])([O-])O.c1ccc([PH+](CC[PH+](c2ccccc2)c2ccccc2)c2ccccc2)cc1.c1ccc([PH+](CC[PH+](c2ccccc2)c2ccccc2)c2ccccc2)cc1 | 4% | 13% | 48.6% | -1% | 12% | 41.8% | 1% | 32% | 59.2% | 3% | -3% | 9.05% | 4% | 31% | 43.9% | 3% | 26% | 72% (active) |
| C=CCOc1cc2c(ccc1=O)-c1c(cc(OC)c(OC)c1OC)CCC2NC(C)=O (centres undefined) | -3% | 3% | 96.1% (active) | 3% | 80% (active) | 87.6% (active) | -18% | 45% | 93.9% (active) | -5% | -11% | 96.3% (active) | -5% | 66% | 96.8% (active) | -5% | 78% (active) | 95.5% (active) |
| CC(C)(C)CC(C)(C)c1ccc(O)cc1 | -11% | 99% (active) | 99.7% (active) | -12% | 99% (active) | 99.7% (active) | -6% | 98% (active) | 99.8% (active) | -7% | 99% (active) | 99.5% (active) | -22% | 98% (active) | 98.5% (active) | -9% | 99% (active) | 99.6% (active) |
| CCN(CC)C1CC(O[C@H]2C[C@](O)(C(=O)CO)Cc3c(O)c4c(c(O)c32)C(=O)c2c(OC)cccc2C4=O)OC(C)C1O (some centres undefined) | 98% (active) | 98% (active) | 99.2% (active) | 99% (active) | 99% (active) | 99.3% (active) | 99% (active) | 99% (active) | 99.5% (active) | 97% (active) | 98% (active) | 98.8% (active) | 98% (active) | 99% (active) | 99% (active) | 98% (active) | 96% (active) | 99.3% (active) |
| CCCCCCCCCCCCN1CC1 | -26% | 26% | 91% (active) | -38% | -7% | 68% | -10% | 47% | 58.5% | -23% | -2% | 59.5% | 1% | 44% | 82% (active) | -70% | -17% | 67.1% |
| COc1cc(C[C@H]2c3cc(OC)c(OC)c(O)c3CCN2C)c(Oc2cc3c(cc2OC)-c2c(OC)c(OC)c(OC)c4c2C(C3)N(C)CC4)cc1OC (some centres undefined) (tested in a mixture with another compound) | -2% | 40% | 64.7% | -1% | 52% | 33.5% | -6% | 36% | 47.8% | -7% | 44% | 44.8% | 3% | 39% | 61.5% | -5% | 96% (active) | 80% (active) |
| CC12CCC(C)(c3cc(O)c(O)cc31)c1cc(O)c(O)cc12 | -4% | 4% | 52.3% | -1% | -1% | 31.4% | -1% | 4% | 37% | 2% | 19% | 57.5% | 4% | 33% | 43.9% | -1% | 22% | 70.1% (active) |
| CCC[CH2][Sn]([Cl])([Cl])[CH2]CCC | 96% (active) | 98% (active) | 99.5% (active) | 98% (active) | 98% (active) | 99.3% (active) | 96% (active) | 96% (active) | 99.2% (active) | 98% (active) | 98% (active) | 98.7% (active) | 98% (active) | 98% (active) | 99.5% (active) | 98% (active) | 97% (active) | 98.8% (active) |
